Active and inactive are the calls of the source. How the source made its calls: active means hit-call score of the fitted dose curve at least 0.9, where 1 is the maximum; inactive means score below 0.9.
Key:
[1] = read-out: Urokinase-type plasminogen activator receptor (uPAR), PLAUR (gene 5329); test: BSK_CASM3C_uPAR: BioMAP Diversity Plus: CASM3C Assay for Urokinase-type plasminogen activator receptor (uPAR) Biomarker Activity (AID 2283054); conditions: primary human coronary artery smooth muscle cells; actives raise or lower the signal;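 further: cell-surface uPAR protein level quantified by ELISA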
[2] = read-out: Vascular cell adhesion molecule 1 (VCAM1), VCAM1 (gene 7412); test: BSK_CASM3C_VCAM1: BioMAP Diversity Plus: CASM3C Assay for Vascular cell adhesion molecule 1 (VCAM1) Biomarker Activity (AID 2283055); conditions: primary human coronary artery smooth muscle cells; actives raise or lower the signal;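 further: VCAM-1 protein level quantified by ELISA on the cells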
[3] = read-out: Collagen III, COL3A1 (gene 1281); test: BSK_hDFCGF_CollagenIII: BioMAP Diversity Plus: hDFCGF Assay for Collagen III Biomarker Activity (AID 2283056); conditions: primary human foreskin fibroblasts; actives raise or lower the signal
Method in brief: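 Response relative to DMSO, fitted in both directions, reflects ELISA-measured collagen III in human primary skin fibroblasts 24 h after compound addition.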

[4] = read-out: Epidermal growth factor receptor (EGFR), EGFR (gene 1956); test: BSK_hDFCGF_EGFR: BioMAP Diversity Plus: hDFCGF Assay for Epidermal growth factor receptor (EGFR) Biomarker Activity (AID 2283057); conditions: primary human foreskin fibroblasts; actives raise or lower the signal
Method in brief: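 EGFR levels by ELISA in human dermal fibroblast cultures, 24 h post-treatment, fitted bidirectionally versus DMSO. Parallel wells stained with sulforhodamine B to detect overt cytotoxicity.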

[5] = read-out: Interleukin-8 (IL8), CXCL8 (gene 3576); test: BSK_hDFCGF_IL8: BioMAP Diversity Plus: hDFCGF Assay for Interleukin-8 (IL8) Biomarker Activity (AID 2283058); conditions: primary human foreskin fibroblasts; actives raise or lower the signal
Method in brief: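 Fibroblast monolayers (human foreskin, hDFCGF) received test chemical for 24 h before ELISA detection of IL-8; either increases or decreases relative to DMSO count as activity.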

[6] = BSK_hDFCGF_Proliferation: Cell Proliferation Assessment in the BioMAP Diversity Plus: hDFCGF Assay (AID 2283059); conditions: primary human foreskin fibroblasts;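 further: curves fitted for both rise and fall of signal versus DMSO baseline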
Method in brief: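 Primary human foreskin fibroblasts, sub-confluent; […]; 10% TCA fix, 0.1% SRB stain, A560 total protein. Gain/loss fitted bidirectionally vs DMSO control.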

[7] = read-out: Macrophage colony-stimulating factor (MCSF), CSF1 (gene 1435); test: BSK_hDFCGF_MCSF: BioMAP Diversity Plus: hDFCGF Assay for Macrophage colony-stimulating factor (MCSF) Biomarker Activity (AID 2283060); conditions: primary human foreskin fibroblasts; actives raise or lower the signal
Method in brief: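 fibroblasts (human foreskin, primary), 24 h post-dose; M-CSF by ELISA; bidirectional fit, DMSO = baseline.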

[8] = read-out: TIMP metallopeptidase inhibitor 1 (TIMP1), TIMP1 (gene 7076); test: BSK_hDFCGF_TIMP1: BioMAP Diversity Plus: hDFCGF Assay for TIMP metallopeptidase inhibitor 1 (TIMP1) Biomarker Activity (AID 2283062); conditions: primary human foreskin fibroblasts; actives raise or lower the signal
Method in brief: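 Bidirectional curve fitting against DMSO baseline yielded this endpoint, based on ELISA detection of TIMP-1 in primary human foreskin fibroblasts exposed to compound for 24 h.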

[9] = read-out: Monokine induced gamma interferon (MIG), CXCL9 (gene 4283); test: BSK_hDFCGF_MIG: BioMAP Diversity Plus: hDFCGF Assay for Monokine induced gamma interferon (MIG) Biomarker Activity (AID 2283063); conditions: primary human foreskin fibroblasts; actives raise or lower the signal
Method in brief: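 Endpoint derived by bidirectional fitting relative to DMSO; MIG quantified via ELISA in primary human foreskin fibroblasts harvested 24 h after dosing.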

[10] = read-out: Matrix Metallopeptidase 1 (MMP1), MMP1 (gene 4312); test: BSK_hDFCGF_MMP1: BioMAP Diversity Plus: hDFCGF Assay for Matrix Metallopeptidase 1 (MMP1) Biomarker Activity (AID 2283064); conditions: primary human foreskin fibroblasts; actives raise or lower the signal
Method in brief: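 Human foreskin fibroblasts exposed to chemical for 24 h; MMP1 detected by ELISA, with DMSO as baseline for bidirectional fitting.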

Measured: AC50

CCO[Si](CCCN=C=O)(OCC)OCC
inactive: all assays above

COc1ccc2nc(N)sc2c1
inactive: all assays above

CCO[Si](C)(OCC)OCC
inactive: all assays above

CCCCC/C=C\C/C=C\CCCCCCCC(=O)OC
inactive: [4] | [5]
active: [1] 28.7 µM | [2] 21.6 µM | [3] 27.8 µM | [6] 5.85 µM | [7] 26.5 µM | [8] 29.3 µM | [9] 35.3 µM | [10] 33.4 µM

CCCCNc1ccc(NCCCC)c2c1C(=O)c1ccccc1C2=O
active: [3] 3.46 µM
inactive: all other assays above

S=C(NC1CCCCC1)NC1CCCCC1
inactive: all assays above

O=Nc1ccc(O)cc1
inactive: all assays above

C/C=C\C/C=C/CCCCCCCCOC(C)=O
inactive: [4] | [5]
active: [1] 32.7 µM | [2] 23.3 µM | [3] 20 µM | [6] 29.7 µM | [7] 29.9 µM | [8] 30.4 µM | [9] 28.3 µM | [10] 32.9 µM

N#[N+]c1ccc2c(S(=O)(=O)[O-])cccc2c1O
inactive: all assays above

Source: PubChem BioAssay (EPA / NIEHS)
